# Assay results taken from PubChem BioAssay (NCI).
# About 83,000 compounds went through this panel and 20% of them were active in at least one assay; those are over-represented in the sample as a whole.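 Percent growth is the endpoint: 0 to 100 indicates growth inhibition (40 means 60% inhibition), 0 means no net growth, and negative values indicate cell death.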 Unmarked numbers belong to inactive results. Active and inactive are the calls of the source. Rule for the calls: active = growth percent below 10; inactive = the rest.
# Key:
# Test in all cases: NCI-60 one-dose screen, 48 h (100 = growth as untreated, 0 = no growth, -100 = all killed)
# Details in all cases: 10 µM unless noted
# NCI-H23 lung = tested on: NCI-H23 lung
# NCI-H226 lung = tested on: NCI-H226 lung
# NCI-H322M lung = tested on: NCI-H322M lung
# HOP-62 NSCLC = tested on: HOP-62 NSCLC
# NCI-H460 lung = tested on: NCI-H460 lung
# HOP-92 NSCLC = tested on: HOP-92 NSCLC
# NCI-H522 lung = tested on: NCI-H522 lung
# A549/ATCC NSCLC = tested on: A549/ATCC NSCLC
# 786-0 renal = tested on: 786-0 renal
# COLO 205 colon = tested on: COLO 205 colon
# DU-145 prostate = tested on: DU-145 prostate
# K-562 leukemia = tested on: K-562 leukemia
# MALME-3M melanoma = tested on: MALME-3M melanoma
# MDA-MB-231 breast = tested on: MDA-MB-231 breast
# RXF 393 renal = tested on: RXF 393 renal
# SF-268 CNS = tested on: SF-268 CNS
# SF-295 CNS = tested on: SF-295 CNS
# UACC-257 melanoma = tested on: UACC-257 melanoma
# M14 melanoma = tested on: M14 melanoma
# SF-539 CNS = tested on: SF-539 CNS
SMILES,growth (NCI-H23 lung),growth (NCI-H226 lung),growth (NCI-H322M lung),growth (HOP-62 NSCLC),growth (NCI-H460 lung),growth (HOP-92 NSCLC),growth (NCI-H522 lung),growth (A549/ATCC NSCLC),growth (786-0 renal),growth (COLO 205 colon),growth (DU-145 prostate),growth (K-562 leukemia),growth (MALME-3M melanoma),growth (MDA-MB-231 breast),growth (RXF 393 renal),growth (SF-268 CNS),growth (SF-295 CNS),growth (UACC-257 melanoma),growth (M14 melanoma),growth (SF-539 CNS)
O=C(/C=C/c1cc2ccccc2[nH]c1=O)/C=C/c1cc2ccccc2[nH]c1=O,-41.6% (active),-30.3% (active),86.9%,0.443% (active),-36.7% (active),68.7%,-51.1% (active),-8% (active),-59.5% (active),-11.6% (active),10.1%,1.78% (active),-24.8% (active),-6.36% (active),-91.8% (active),-36% (active),4.04% (active),-31.9% (active),-45.4% (active),
CCCCCCCCCCCCCCCCCCSC1=CC(=O)C(OC)=C(OC)C1=O,89.8%,96.7%,114%,108%,105%,56.5%,94.5%,103%,120%,111%,113%,82.2%,112%,93.5%,97.7%,110%,97.9%,90.8%,74.6%,
C=C1CCC2C3(C)COC(c4cccc(Cl)c4)OC3CCC2(C)C1/C=C/C1=CCOC1=O (stereo unspecified),38.2%,61%,90.2%,76.7%,36.2%,98.2%,57.8%,58.4%,65.9%,106%,79.1%,24.3%,84.6%,80.1%,80.9%,83.7%,45.7%,57.4%,83.6%,
C/C(=C(/c1ccc(O)cc1)c1ccc(OCCN2CCCC2)cc1)c1ccccc1,68.1%,82.9%,75.8%,70.3%,24.7%,30%,49.8%,48.7%,57.1%,-56.4% (active),78.8%,2.35% (active),8.05% (active),49.6%,42.4%,63.8%,44.3%,-29.5% (active),-53.7% (active),
O=C1c2cccnc2C(=O)c2c1c(C(=O)OCCN1CCCCC1)c1ccccn21,-53.2% (active),-15.3% (active),-81.7% (active),-34.5% (active),-16.7% (active),12.5%,-64.5% (active),-46.6% (active),-45.9% (active),-70.3% (active),-89.7% (active),-40.9% (active),-74.3% (active),-27.9% (active),-44.5% (active),-19.8% (active),-37% (active),-75% (active),-20.8% (active),
O=C(Nc1ccc(Nc2cc(Nc3ccccc3)ncn2)cc1)Nc1cc(C(F)(F)F)ccc1F,77.5%,94.7%,61.9%,68.6%,69.8%,49.3%,24.5%,48.1%,84.4%,64.4%,65.7%,56.1%,85.9%,56.9%,61.2%,94.6%,84.2%,73.6%,57.4%,
O=C1c2c[n+](Cc3ccccc3)ccc2-c2nc3ccccc3c3ccnc1c23,-32.8% (active),-92.2% (active),-17.8% (active),-27.2% (active),-55% (active),-45.4% (active),-66.3% (active),-26.1% (active),-5.78% (active),-90.1% (active),-89.5% (active),-6.85% (active),-95.7% (active),-14% (active),-57.1% (active),-1.74% (active),-17.4% (active),-67.9% (active),-68.4% (active),
O=c1c2cccc3c(NC4CCCCC4)ccc(c32)c2nc3ccccc3n12,46%,72%,82.3%,90.6%,34.7%,48.4%,61.5%,66.5%,108%,75.6%,98.7%,66.9%,96.1%,82.3%,112%,99.5%,,,86.7%,96.2%
COc1ccc(/C=C2\N=C3SC=C(N)N3C2=O)cc1,23.6%,51.6%,46.6%,40.2%,17.3%,-8.02% (active),-54.5% (active),32.8%,33.2%,12.5%,26.5%,5.29% (active),-15.3% (active),42.5%,-21.2% (active),37.3%,,,24.8%,26.7%
O=C(O)c1ccccc1Nc1cccc(S(F)(F)(F)(F)F)c1,96.8%,88.9%,101%,88.4%,102%,96.1%,61.9%,84.2%,110%,104%,107%,107%,101%,110%,116%,94.2%,99.4%,102%,102%,
CCCCCN(CCCCC)CCC[C@@H](C)[C@H]1CC[C@H]2[C@@H]3[C@H](OCCCN)C[C@@H]4C[C@H](OCCCN)CC[C@]4(C)[C@H]3C[C@H](OCCCN)[C@]12C,49.2%,75.2%,24.6%,48.3%,45.2%,50%,28.8%,55.2%,61.1%,52.1%,76.5%,-19.4% (active),62.2%,37%,87.1%,87.5%,,,42.8%,-21.9% (active)
COc1ccc(/C=C2\N=C3Sc4cc(Cl)ccc4C(=O)N3C2=O)cc1,96%,83%,95.8%,103%,104%,82.6%,87.5%,96.4%,101%,105%,110%,94.1%,101%,100%,106%,106%,,,99.6%,98.7%
CCN(CC)C12CCCCC1(C)C(C#N)(C#N)C(C#N)=C(N)O2 (stereo unspecified),101%,95.6%,91.3%,98.8%,114%,83.8%,105%,106%,108%,140%,107%,95.5%,92.3%,108%,144%,99.6%,98%,114%,102%,
O=C(O)c1ccc(=O)[nH]n1,103%,107%,117%,111%,112%,87.9%,106%,116%,116%,111%,135%,102%,120%,103%,122%,125%,109%,105%,107%,
COc1ccc(/C=c2/c(=O)[nH]c3nc4sc(C)c(C)c4c(=O)n23)cc1,90.7%,94%,98.7%,100%,88.3%,92.6%,74.4%,79.7%,88.1%,111%,92.6%,81.6%,92.6%,97.3%,93.7%,88.5%,,,96.2%,92.8%
COCCCNc1nc(NC(=O)c2ccc(F)cc2C)cc(-c2cccnc2)n1,107%,89.1%,102%,99.4%,102%,67%,78.6%,79.8%,98.4%,111%,110%,104%,107%,81.1%,99.5%,104%,104%,84.1%,103%,
O=C1Nc2ccc(Br)cc2C12CC(c1ccccc1)=NN2 (stereo unspecified),58.7%,57.3%,35.2%,51.6%,18.1%,58.2%,20%,31.6%,46.8%,30.5%,69.9%,23.8%,37.9%,50.6%,61.4%,58.7%,,,28.2%,32.9%
O=C1Nc2ccccc2/C1=C/C(=N/c1nnc(-c2ccc(Cl)cc2)s1)c1ccccc1,29.1%,84.3%,77%,51.5%,63.7%,26.3%,-95.7% (active),82.6%,-56.9% (active),0.635% (active),30.5%,8.67% (active),-26.5% (active),35.5%,-63.3% (active),55.9%,,,52.2%,27.9%
CSc1ccc(N=C=C(c2ccccc2)c2ccccc2)cc1,99%,95.7%,107%,96.1%,102%,85.4%,71.8%,78.4%,95.6%,107%,109%,60.4%,105%,84.7%,105%,95.8%,96.1%,93.3%,80.4%,
CCCCCCCCCCCCCCCCNCCC[C@@H](C)[C@H]1CC[C@H]2[C@@H]3[C@H](OCCCN)C[C@@H]4C[C@H](OCCCN)CC[C@]4(C)[C@H]3C[C@H](OCCCN)[C@]12C,-39.7% (active),-1.42% (active),-76.8% (active),-49.5% (active),-45.5% (active),-33.2% (active),-43.6% (active),-58% (active),-43.1% (active),-40.8% (active),-82.2% (active),-34.7% (active),-60.7% (active),-98.2% (active),-41.2% (active),-38.2% (active),,,-28.7% (active),-68% (active)
CN(C)c1ccc(C2Nc3ccccc3-n3cccc32)cc1 (stereo unspecified),102%,82.8%,91.9%,107%,85.8%,89.7%,113%,98.3%,108%,96%,114%,121%,99.6%,96.5%,98.5%,103%,102%,111%,99.1%,
